Data taken from PubChem BioAssay.
The source made the active and inactive calls.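 The calls were made as follows, unless noted: active = mean z-score across replicates of 1.96 or higher in either the MELAS or the Rieske mutant cell line; inactive = the rest.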

Experiments:
[1] = survival rescue of mitochondrial mutant cells in low glucose, primary screen, MELAS cybrids, Rieske KO mouse fibroblasts, CellTiter-Glo (AID 1508586);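 also: test concentration not given here; z relative to plate mean and SD of compound and empty wells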
[2] = viability rescue of complex I mutant cybrids, primary screen, cell-based, galactose medium, ATP luminescence (AID 1645843;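 active = z-score of at least 1.8 in each of two replicates, scored against plate mean and spread of sample wells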;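 also: positive z means more ATP and so rescue of galactose-driven cybrid death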); conditions: complex I mutant cybrid cells, 72 h, stronger effect = higher value
[3] = MELAS cybrid survival, CellTiter-Glo 48 h, stronger effect = higher value
[4] = Rieske KO mouse fibroblast survival, CellTiter-Glo 72 h

SMILES | z-score [1, 3] | z-score [1, 4] | z-score [2]
O=C(NCC1CCCO1)[C@@H]1C[C@H](CN2CCOCC2)CN(Cc2ccc3ccccc3c2)C1 (stereo partly drawn) | -0.349 (inactive) | -0.753 | 0.17 (inactive)
O=C1N[C@@H](CSCc2ccccc2)C(=O)N2CCN(C(=O)Oc3ccccc3)C[C@H]12 | 1.38 (inactive) | -0.171 | -1.57 (inactive)
COc1ccc(CNC(=O)c2cc(NCc3nc[nH]c3C)cc(S(=O)(=O)N3CCCC3)c2)cc1 | -0.477 (inactive) | -0.812 | 0.755 (inactive)
C=CCn1nc(C(=O)N2CCSCC2)c2c1CCC(N1CCOc3ccc(Cl)cc3C1)C2 (stereo not drawn) | -0.526 (inactive) | -0.713 | 0.51 (inactive)
Cc1cc(-c2cc3c(n(C)c2=O)CCN(Cc2ccc(Sc4nncn4C)o2)C3)ccc1F | -0.56 (inactive) | -0.369 | 0.445 (inactive)
CC(C)/C=C/CNc1cc(C(=O)NCc2cn3ccccc3n2)cc(S(=O)(=O)NC(C)C)c1 | 1.64 (inactive) | -0.726 | -1.65 (inactive)
